# KB-3-1 cytotox = KB-3-1 parental cell cytotoxicity. KB-3-1 viability, CellTiter-Glo ATP luminescence, 72 h. Potency, µM (titrated, usually from 46.1 µM), most hits filed as cytotoxic. 400,000 tested, 1.4% active; further: on the % scale 0 is the no-effect control and ±100 the full control effect; nearly all actives have a fitted effect of over 60% in size
#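 Using CellTiter-Glo luminescence, growth of non-resistant KB-3-1 adenocarcinoma cells is assessed 72 h after pin-tool compound addition at 37 °C. Normalized responses across the concentration series yield fitted curves.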
# MCF10A rereplic = inducers of DNA re-replication in MCF 10A breast cells; AID 624296; 350,000 tested, 2.9% active; MCF 10A DNA re-replication, Hoechst nuclear intensity, 48 h; Potency, µM (series often up to 46.1 µM), inactives show at the highest dose activity, positive = re-replication, hits mostly activators; further: % of control where 0% means no effect; nearly all actives have a fitted effect of over 50% in size
# KB-V1 cytotox = KB-V1 MDR subline cytotoxicity. KB-V1 MDR cells viability, CellTiter-Glo, 72 h. Potency, µM (doses to about 46.1 µM), most hits filed as cytotoxic. 400,000 tested, 3.4% active. AID 1347076; further: on the % scale 0 is the no-effect control and ±100 the full control effect; nearly all actives have a fitted effect of over 60% in size
#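 KB-V1 cells (P-gp-expressing MDR subline of KB-3-1) in phenol-red-free DMEM with 10% FBS were exposed to library compounds over a concentration series for 72 h at 37 degrees C. Viability read by CellTiter-Glo luminescence; concentration-effect curves fitted after normalization.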
# HT1080-NT tox = kills 2HG-producing HT-1080-NT fibrosarcoma cells; HT-1080-NT fibrosarcoma viability, CellTiter-Glo ATP luminescence, 48 h; Potency, µM (doses to about 46.1 µM), without a hit: at the highest dose activity, negative = less viability, usual class: cytotoxic; 360,000 tested, 1.6% active;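 further: NT is the 2HG producing partner of a matched IDH1 knockdown line; 0% = DMSO-treated cells and -100% = media-only wells without cells; nearly all actives have a fitted effect of over 55% in size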
#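 750 cells/well, RPMI + 5% FBS; 2 h settle, compound pin-transfer, 48 h at 37 degrees C. CellTiter-Glo 10 min RT, luminescence. Normalized to DMSO and media-only wells.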
# HT1080 IDH1KD tx = toxicity to HT-1080 IDH1 knockdown cells (counter line). AID 686971. Potency, µM (titrated, usually from 46.1 µM), without a hit: at the top dose activity, negative = toxicity, actives largely listed as cytotoxic. 360,000 tested, 2% active. HT-1080 IDH1 knockdown viability, ATP luminescence, 48 h;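 further: 0% = DMSO wells and -100% = cell-free medium wells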
#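 In this qHTS, HT-1080 cells depleted of IDH1 are exposed for 48 h at 37 °C to compound titrations. Toxicity is scored from CellTiter-Glo luminescence, with DMSO as full viability and medium alone as none.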
# SW480 rerep = DNA re-replication induction in SW480 cells; SW480 DNA re-replication, Hoechst DNA content imaging, 48 h; Potency, µM (series often up to 46.1 µM), without a hit: at the top dose re-replication activation, usual class: activators; 340,000 tested, 1.8% active; AID 624297; further: % of control where 0% means no effect; nearly all actives have a fitted effect of over 55% in size
#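 Compounds, transferred as 23 nL by pin tool, were incubated with cells for 48 hr; DNA content per nucleus was then quantified by Hoechst staining and fluorescence plate imaging.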
# Starred values were filed as active, the others as inactive; i = inactive; ? = inconclusive; . = no result shown; ! = a repeat was not active; [ ] = remark or other dose. The list is not random: actives were taken first. Their share in the collection is about 8%. The call rests on the fitted dose curve; in most records, active means well fitted curve in the direction sought with a large enough effect; inconclusive means small, poorly fitted or top-dose-only effect, or another doubt; inactive means no such curve, though single readings can be large; an effect the other way counts as inactive or inconclusive. Potency means the concentration at half of the fitted maximal effect.
SMILES,KB-3-1 cytotox,MCF10A rereplic,KB-V1 cytotox,HT1080-NT tox,HT1080 IDH1KD tx,SW480 rerep
Cc1csc(NC(=O)CCn2c(=O)oc3ccc(Cl)cc32)n1,i,-1.6%,i,-8.4%,-23.0%,?
NNC(=O)c1[nH]c2ccccc2c1-c1ccccc1,?,?,i,?,1.3µM*,9.2µM*
O=C(COc1ccc(S(=O)(=O)N2CCOCC2)cc1Cl)NC1CCCCC1,.,2.1%,.,-5.9%,-9.1%,2.9%
CCCc1cc(=O)n2[nH]c(-c3cccc(Br)c3)cc2n1,i,12.3%,i,-13.0%,-11.7%,-5.7%[9.22 µM]
CC(=O)Nc1sc(C)c(C)c1C(=O)OCC(=O)Nc1cc(S(C)(=O)=O)ccc1Cl,?,0.0%,i,-2.9%,4.8%,13.6%
CC(=O)N1c2ccc(S(=O)(=O)N(C)CC(=O)NC(C)c3ccccc3)cc2CC1C (stereo unspecified),i,-0.5%,i,19.5%,10.2%,-29.7%
COc1ccc2nc(N3CCC(C)CC3)c(C#N)cc2c1,i,5.8µM*,i,10.5%,15.4%,20.6µM*
CC1(C)Cc2c(sc(NC(=O)c3ccccc3Cl)c2C(=O)O)CO1,i,6.4%,i,10.6%,2.6%,-4.9%
COc1cccc(C2=NOC(C(=O)NCc3cccnc3)C2)c1 (stereo unspecified),i,15.3%,i,-3.5%,-2.8%,8.3%
O=C(C[n+]1cnn(CC(=O)c2ccc(Cl)cc2Cl)c1)c1ccc([N+](=O)[O-])cc1,18.4µM*,10.6%,i,-15.5%,-14.1%,?
CN1CCC(NC(=O)c2cc(-c3cccc(Br)c3)nc3ccccc23)CC1,?,8.9%,i,20.6µM*,20.6µM*,?
O=C(/C=C1\C(=O)Nc2ccccc21)/C=C1\C(=O)Nc2ccccc21,?,?,i,?,?,?
Cc1ccc(C)c(N2CCN(C(=O)c3cc4c(C)nc5ccccc5c4o3)CC2)c1,i,20.6µM*,i,3.5%,-1.3%,-8.6%
NC(Cc1ccc(Cl)cc1)c1csc(NC(=O)NCCc2ccccc2)n1 (stereo unspecified),?,.,i,16.4µM*,?,.
CCCCCCCCN1[C@@H](CC(=O)OCC)c2cc(F)ccc2S1(=O)=O,?,27.1%,14.6µM*!,-0.4%,-5.5%,?
COc1ccc(-c2coc3c(C(=O)NCc4ccc(OC)c(OC)c4)cccc23)c(C)c1,i,.,?,?,4.11µM*,.
CC(C)OC(=O)CSc1nc(N)c(C#N)c(-c2cccs2)c1C#N,i,?,20.6µM*,?,-15.9%,?
CN(C)CC(O)CN(c1ccccc1)c1ccccc1 (stereo unspecified),i,-16.5%,i,-12.3%,-4.7%,-22.0%
CC1(C)CC(=O)C(N=Nc2ccc3ncsc3c2)=C(O)C1,i,2.9%,i,4.1%,-0.4%,-7.8%
CCCCCn1cnc2sc(CC)cc2c1=O,i,2.9%,14.6µM*,11.9%,4.5%,0.0%
COc1ccc(-c2ccc(=O)n(CC(=O)NCCc3ccccc3)n2)cc1,i,.,i,.,.,.
O=C/C(=C\Nc1ccc(Br)cc1)c1nc2ccccc2o1,i,-42.4%,i,-9.3%,-1.1%,0.5%
O=C(Nc1ccc(F)cc1)Nc1cc(S(=O)(=O)N2CCOCC2)ccc1N1CCCC1,i,11.1%,i,1.0%,-0.5%,-12.3%
COc1ccccc1CNC(=O)c1cc(S(=O)(=O)N2CCN(c3ccccc3)CC2)ccc1Cl,i,-0.1%,4.61µM*,-12.8%,-12.1%,7.2%
